Measurements as given in paper PMC11062922 (Nature Chemical Biology, 2023).
Read-outs that look alike come from different tables or passages of the source.

Legend:
AAK1 = system: AAK1; set-up: species or system human, MV4-11 + K-562 + COLO205 + SK-N-BE2 + OVCAR-8; conditions: read-out: apparent Kd, compound concentrations: 100 nM and 1000 nM (sheet 'Samples'), n = 1
BMP2K = system: BMP2K; set-up: species or system human, MV4-11 + K-562 + COLO205 + SK-N-BE2 + OVCAR-8; conditions: read-out: apparent Kd, compound concentrations: 100 nM and 1000 nM (sheet 'Samples'), n = 1
CLK1 = system: CLK1; set-up: species or system human, MV4-11 + K-562 + COLO205 + SK-N-BE2 + OVCAR-8; conditions: read-out: apparent Kd, compound concentrations: 100 nM and 1000 nM (sheet 'Samples'), n = 1
CLK4 = system: CLK4; set-up: species or system human, MV4-11 + K-562 + COLO205 + SK-N-BE2 + OVCAR-8; conditions: read-out: apparent Kd, compound concentrations: 100 nM and 1000 nM (sheet 'Samples'), n = 1
CSNK2A1;CSNK2A3 = system: CSNK2A1;CSNK2A3; set-up: species or system human, MV4-11 + K-562 + COLO205 + SK-N-BE2 + OVCAR-8; conditions: read-out: apparent Kd, compound concentrations: 100 nM and 1000 nM (sheet 'Samples'), n = 1
CSNK2A2 = system: CSNK2A2; set-up: species or system human, MV4-11 + K-562 + COLO205 + SK-N-BE2 + OVCAR-8; conditions: read-out: apparent Kd, compound concentrations: 100 nM and 1000 nM (sheet 'Samples'), n = 1
FLT4 = system: FLT4; set-up: species or system human, MV4-11 + K-562 + COLO205 + SK-N-BE2 + OVCAR-8; conditions: read-out: apparent Kd, compound concentrations: 100 nM and 1000 nM (sheet 'Samples'), n = 1
GAK = system: GAK; set-up: species or system human, MV4-11 + K-562 + COLO205 + SK-N-BE2 + OVCAR-8; conditions: read-out: apparent Kd, compound concentrations: 100 nM and 1000 nM (sheet 'Samples'), n = 1
GSK3A = system: GSK3A; set-up: species or system human, MV4-11 + K-562 + COLO205 + SK-N-BE2 + OVCAR-8; conditions: read-out: apparent Kd, compound concentrations: 100 nM and 1000 nM (sheet 'Samples'), n = 1
GSK3B = system: GSK3B; set-up: species or system human, MV4-11 + K-562 + COLO205 + SK-N-BE2 + OVCAR-8; conditions: read-out: apparent Kd, compound concentrations: 100 nM and 1000 nM (sheet 'Samples'), n = 1
MELK = system: MELK; set-up: species or system human, MV4-11 + K-562 + COLO205 + SK-N-BE2 + OVCAR-8; conditions: read-out: apparent Kd; compound concentrations: 100 nM and 1000 nM (sheet 'Samples'), CATDS: 8.4068419636258301E-3; n = 1
NUAK1 = system: NUAK1; set-up: species or system human, MV4-11 + K-562 + COLO205 + SK-N-BE2 + OVCAR-8; conditions: read-out: apparent Kd, compound concentrations: 100 nM and 1000 nM (sheet 'Samples'), n = 1
PAK4 = system: PAK4; set-up: species or system human, MV4-11 + K-562 + COLO205 + SK-N-BE2 + OVCAR-8; conditions: read-out: apparent Kd, compound concentrations: 100 nM and 1000 nM (sheet 'Samples'), n = 1
PKN1 = system: PKN1; set-up: species or system human, MV4-11 + K-562 + COLO205 + SK-N-BE2 + OVCAR-8; conditions: read-out: apparent Kd, compound concentrations: 100 nM and 1000 nM (sheet 'Samples'), n = 1
PKN3 [1] = system: PKN3; set-up: species or system human, MV4-11 + K-562 + COLO205 + SK-N-BE2 + OVCAR-8; conditions: read-out: apparent Kd, compound concentrations: 100 nM and 1000 nM (sheet 'Samples'), n = 1;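 on IC50: NanoBRET target engagement in HEK293T cells transiently expressing full-length PKN3 with C-terminal NanoLuc, displacement of fluorescent tracer K5 (500 nM), BRET read after 2 h equilibration at 37 °C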
PRKAG1 = system: PRKAG1; set-up: species or system human, MV4-11 + K-562 + COLO205 + SK-N-BE2 + OVCAR-8; conditions: read-out: apparent Kd, compound concentrations: 100 nM and 1000 nM (sheet 'Samples'), n = 1
Q6ZSR9 = Q6ZSR9 (human, UniProt Q6ZSR9); set-up: species or system MV4-11 + K-562 + COLO205 + SK-N-BE2 + OVCAR-8; conditions: read-out: apparent Kd, compound concentrations: 100 nM and 1000 nM (sheet 'Samples'), n = 1
RET = system: RET; set-up: species or system human, MV4-11 + K-562 + COLO205 + SK-N-BE2 + OVCAR-8; conditions: read-out: apparent Kd, compound concentrations: 100 nM and 1000 nM (sheet 'Samples'), n = 1
SIK2 = system: SIK2; set-up: species or system human, MV4-11 + K-562 + COLO205 + SK-N-BE2 + OVCAR-8; conditions: read-out: apparent Kd, compound concentrations: 100 nM and 1000 nM (sheet 'Samples'), n = 1
PKN3 [2] = conditions: hek293t cells

Q6ZSR9, sequence (Q6ZSR9 whole entry, looked up): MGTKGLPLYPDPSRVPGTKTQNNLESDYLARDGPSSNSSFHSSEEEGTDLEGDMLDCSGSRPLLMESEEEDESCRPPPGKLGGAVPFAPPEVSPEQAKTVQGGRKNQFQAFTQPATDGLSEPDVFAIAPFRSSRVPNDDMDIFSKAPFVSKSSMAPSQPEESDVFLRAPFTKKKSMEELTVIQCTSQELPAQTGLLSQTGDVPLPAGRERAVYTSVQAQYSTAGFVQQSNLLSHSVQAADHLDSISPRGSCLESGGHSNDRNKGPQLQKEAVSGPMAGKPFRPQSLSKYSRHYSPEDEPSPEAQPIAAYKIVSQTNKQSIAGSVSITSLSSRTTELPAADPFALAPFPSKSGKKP

For `Clc1cc(Cl)cc(Nc2ccnc(Nc3cc(Cl)cc(Cl)c3)n2)c1` [GSK175726A], the potency estimated from few doses (AAK1; CATDS: 1.17801193164304E-2) was 460 nM, the potency estimated from few doses (BMP2K; CATDS: 9.0184479884945195E-3) was 1240 nM and the potency estimated from few doses (CLK1; CATDS: 2.2055974074076602E-2) was 111 nM. The potency estimated from few doses (CLK4; CATDS: 1.3138431378969501E-2) was 338 nM, the potency estimated from few doses (CSNK2A1;CSNK2A3; CATDS: 1.0484195430571001E-2) was 672 nM and the potency estimated from few doses (CSNK2A2; CATDS: 1.04904160104555E-2) was 671 nM. It also gave a potency estimated from few doses (FLT4; CATDS: 8.8646184270887406E-3) of 1350 nM, a potency estimated from few doses (GAK; CATDS: 2.44642148870544E-2) of 92.1 nM and a potency estimated from few doses (GSK3A; CATDS: 1.64548846246832E-2) of 197 nM. For the same compound, the potency estimated from few doses (GSK3B; CATDS: 1.50283486353895E-2) was 242 nM, the potency estimated from few doses (MELK) was 1790 nM and the potency estimated from few doses (NUAK1; CATDS: 1.3178024386402599E-2) was 335 nM. For the same compound, the potency estimated from few doses (PAK4; CATDS: 1.1864346361446201E-2) was 450 nM, the potency estimated from few doses (PKN1; CATDS: 8.1278223120285105E-3) was 2200 nM and the potency estimated from few doses (PKN3 [1]; CATDS: 9.6016767734474606E-3) was 940 nM. The potency estimated from few doses (PRKAG1; CATDS: 2.2079366714636301E-2) was 110 nM, the potency estimated from few doses (Q6ZSR9; CATDS: 1.1627061095110299E-2) was 479 nM and the potency estimated from few doses (RET; CATDS: 1.2674098851270001E-2) was 373 nM. The potency estimated from few doses (SIK2; CATDS: 1.3915634821930201E-2) was 291 nM.
`CCn1c(-c2nonc2N)nc2c(C#CC(C)(C)O)nc(CN3CCCC3)cc21` [GSK1000163A] showed a potency estimated from few doses (PKN3 [1]; CATDS: 0.30633787059967998) of 558 nM, a potency estimated from few doses (Q6ZSR9; CATDS: 0.15882546471257) of 2130 nM and an IC50 (PKN3 [2]; read-out: Average, SD, n = 4) of 6970 nM. For the same compound, the IC50 (PKN3 [2]; read-out: Rep 1) was 11100 nM, the IC50 (PKN3 [2]; read-out: Rep 2) was 9200 nM and the IC50 (PKN3 [2]; read-out: Rep 3) was 6130 nM. It also gave an IC50 (PKN3 [2]; read-out: Rep 4) of 1430 nM.
For `Cl.Nc1c(C(=O)c2cccc(C#CCN3CCCCC3)c2)cnn1-c1ccc(F)cc1` [RO1154461-001], the potency estimated from few doses (AAK1; CATDS: 1.4474046603820999E-2) was 607 nM, the potency estimated from few doses (BMP2K; CATDS: 1.20459910405703E-2) was 1000 nM and the potency estimated from few doses (CLK1; CATDS: 1.5060802907151999E-2) was 552 nM. The potency estimated from few doses (CLK4; CATDS: 1.3844573276346099E-2) was 679 nM, the potency estimated from few doses (CSNK2A1;CSNK2A3; CATDS: 1.1541786487004701E-2) was 1140 nM and the potency estimated from few doses (CSNK2A2; CATDS: 1.10304448511726E-2) was 1330 nM. For the same compound, the potency estimated from few doses (FLT4; CATDS: 1.33586959494144E-2) was 746 nM, the potency estimated from few doses (GAK; CATDS: 4.3588593109949197E-2) was 81.4 nM and the potency estimated from few doses (GSK3A; CATDS: 3.2177955723616897E-2) was 129 nM. For the same compound, the potency estimated from few doses (GSK3B; CATDS: 1.7633019943865499E-2) was 387 nM, the potency estimated from few doses (NUAK1; CATDS: 1.03638923622048E-2) was 1670 nM and the potency estimated from few doses (PAK4; CATDS: 1.4039072021364001E-2) was 656 nM. The potency estimated from few doses (PKN1; CATDS: 1.0439948324783401E-2) was 1630 nM, the potency estimated from few doses (PKN3 [1]; CATDS: 1.05012639622415E-2) was 1590 nM and the potency estimated from few doses (PRKAG1; CATDS: 3.6022361277962302E-2) was 108 nM. The potency estimated from few doses (Q6ZSR9; CATDS: 1.44791042777868E-2) was 607 nM, the potency estimated from few doses (RET; CATDS: 1.69120998976478E-2) was 424 nM and the potency estimated from few doses (SIK2; CATDS: 1.66377583432985E-2) was 439 nM.
